An excerpt weighted towards active compounds, which were near 19% of everything screened.
TDP1 cell noCPT: qHTS for Inhibitors of human tyrosyl-DNA phosphodiesterase 1 (TDP1): qHTS in cells in absence of CPT. DT40 Tdp1-/- hTDP1 cells, no CPT, ATP luminescence, 48 h. Potency, µM (doses to about 46.2 µM), without a hit: at the highest dose activity change, negative = growth inhibition, usual class: inhibitors. 420,000 compounds, 15% hits. AID 686978, 2013; note: potency is the fitted concentration of half-maximal effect; nearly all actives have a fitted effect of over 55% in size
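Readout: luminescence from CellTiter-Glo after 30 min in the dark at RT. Cells: DT40 Tdp1-/- with stable hTDP1, 400/well. Exposure: compounds alone, ≥48 hr, 37 °C.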
TDP1 cell CPT: qHTS for Inhibitors of human tyrosyl-DNA phosphodiesterase 1 (TDP1): qHTS in cells in presence of CPT; chicken DT40 Tdp1-/-;hTDP1 cells + 20 nM CPT, ATP luminescence, 48 h; Potency, µM (top dose mostly 46.2 µM), without a hit: at the highest dose activity change, negative = growth inhibition, actives largely listed as inhibitors; 420,000 compounds, 12% hits; note: potency is the fitted concentration of half-maximal effect; nearly all actives have a fitted effect of over 55% in size
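Chicken DT40 Tdp1-/- cells stably complemented with human TDP1 were seeded at 400 cells/well in medium containing 20 nM camptothecin, exposed to pin-transferred compounds, and grown at 37 °C for at least 48 hr. Viability was read as ATP luminescence.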
Giardia kill: Small Molecules that selectively kill Giardia lamblia: qHTS | Giardia lamblia trophozoite viability | 340,000 compounds, 0.15% hits | activity change, % at 7.66 µM, hits read low | AID 540267, 2011; in the data active = activity change below about -80%; inconclusive = between about -30% and that limit;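 note: parasites exposed to compound for two days anaerobically before the ATP read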
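Anaerobic 48 hrs incubation at 37 deg C of 100 trophozoites/well with test compounds; ATPLite 1-Step luminescence, 15-30 min RT, reports cellular ATP as viability.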
ELG1 repair inh: qHTS screen for small molecules that inhibit ELG1-dependent DNA repair in human embryonic kidney (HEK293T) cells expressing luciferase-tagged ELG1; HEK293T ELG1-luciferase reporter, luminescence, 16 h; DNA damage induced by 5-fluorouridine; Potency, µM (top dose mostly 46.1 µM), inactives show at the highest dose activity change, negative = inhibition, actives largely listed as inhibitors; 330,000 compounds, 2.3% hits; AID 504467, 2011; note: potency is the fitted concentration of half-maximal effect; nearly all actives have a fitted effect of over 55% in size
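Reporter activity after DNA damage by 5-fluorouridine is monitored. Compound-treated cells incubate 16 hr at 37 °C, then ONE-Glo is added for 30 min before luminescence reading.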
IL-1B inflam inh: qHTS for Inhibitors of Inflammasome Signaling: IL-1-beta AlphaLISA Primary Screen. THP-1 LPS/ATP IL-1B secretion, AlphaLISA, 16 h; active compounds read low. activity change, % at 57.5 µM. 360,000 compounds, 4.7% hits. AID 743279, 2014; in the data active = activity change below about -50%; inconclusive = mostly about -30% to -49%
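THP-1 cells pretreated 1 hr with compounds (up to 57.5 uM final), then stimulated with LPS (250 ng/mL final) plus ATP (1.25 mM final); secreted IL-1B measured by AlphaLISA after 16 hr, decreased signal indicating inhibition.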
TDP1 inh: qHTS Assay for Inhibitors of Tyrosyl-DNA Phosphodiesterase (TDP1); recombinant TDP1, AlphaScreen DNA substrate cleavage; Potency, µM (doses to about 130 µM), without a hit: top-dose activity change, negative = inhibition, actives largely listed as inhibitors; AID 485290, 2010; 350,000 compounds, 0.28% hits; Tyrosyl-DNA phosphodiesterase 1 (Homo sapiens), Q9NUW8; note: potency is the fitted concentration of half-maximal effect; nearly all actives have a fitted effect of over 40% in size
Target sequence (Q9NUW8 whole entry, looked up): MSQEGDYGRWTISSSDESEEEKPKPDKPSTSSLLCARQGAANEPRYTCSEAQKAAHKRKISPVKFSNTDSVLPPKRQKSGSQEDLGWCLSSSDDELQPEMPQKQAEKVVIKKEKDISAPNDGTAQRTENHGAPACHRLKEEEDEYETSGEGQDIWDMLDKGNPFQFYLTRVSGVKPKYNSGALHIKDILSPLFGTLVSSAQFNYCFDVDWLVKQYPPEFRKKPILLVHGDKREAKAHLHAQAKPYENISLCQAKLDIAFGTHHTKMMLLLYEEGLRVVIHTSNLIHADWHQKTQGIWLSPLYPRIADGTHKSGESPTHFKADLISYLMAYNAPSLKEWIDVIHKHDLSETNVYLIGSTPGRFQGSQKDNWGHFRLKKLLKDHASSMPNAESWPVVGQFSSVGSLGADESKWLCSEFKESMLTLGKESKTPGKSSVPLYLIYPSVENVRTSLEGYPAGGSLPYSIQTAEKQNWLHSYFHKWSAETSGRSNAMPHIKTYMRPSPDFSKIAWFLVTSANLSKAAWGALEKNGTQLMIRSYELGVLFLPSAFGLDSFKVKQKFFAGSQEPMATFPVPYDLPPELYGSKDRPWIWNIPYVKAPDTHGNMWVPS
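Compounds were preincubated with Tdp1 (1 nM final) for 15 min at room temperature before substrate (15 nM final) started a 5 min reaction; beads (10 ug/ml final) were then added for 10 min before AlphaScreen detection.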
The depositor's hits bear a star; ? = inconclusive; . = not tested or not shown; [ ] = dose if it differs, or a comment. Unless noted, calls come from the whole dose curve; as a rule, active = well fitted curve in the direction sought with a large enough effect; inconclusive = small, poorly fitted or top-dose-only effect, or another doubt; inactive = no such curve, though single readings can be large; an effect the other way counts as inactive or inconclusive. % is set by controls: 0 for no effect and ±100 for the full control effect.

SMILES	TDP1 cell noCPT	TDP1 cell CPT	Giardia kill	ELG1 repair inh	IL-1B inflam inh	TDP1 inh
N#CCSc1nc2c(sc(=S)n2Cc2ccco2)c(=O)n1-c1ccc(F)cc1	?	?	5	-12%	-53*	5%
Cc1ccccc1NC(=O)c1ccc([N+](=O)[O-])o1	12µM*	?	?	?	?	4%
COc1ccc(CNC(=O)c2ccc(Cn3nc(C)c([N+](=O)[O-])c3C)o2)cc1	23µM*	?	5	?	-23	11%
COc1ccc(N/C=C/C(=O)c2sc(-c3ccccc3)nc2C)cc1	21µM*	16µM*	7	-18%	-19	4%
O=C(c1ccco1)N1CCN(Cc2c(Cl)cccc2Cl)CC1	9.2µM*	?	9	?	0	.
Cc1ccc(NCc2nnc(SCC(=O)Nc3cccc(O)c3)n2CC2CCCO2)c(C)c1 (centres undefined)	?	?	9	-19%	-51*	8%
C[C@@H](C(=O)Nc1ccc2ccccc2c1)[C@H]1C[C@]1(C)[C@H](NC(=O)OCc1ccccc1)c1ccccc1	16µM*	18µM*	4	?	?	0%
CCOC(=O)N1CCN(C(=O)CN(c2ccc(C)cc2C)S(=O)(=O)c2ccccc2)CC1	-21%	0%	.	.	.	.
O=C(c1cc(-c2ccccc2Cl)on1)N1CCN(C(=O)c2ccco2)CC1	-13%	-10%	9	24%	-29	6%
NC(=O)C1CCN(C(=O)Cn2c(-c3cccs3)cc3ccccc32)CC1	11%	21%	.	.	.	2%
Oc1cc(-c2ccccc2)c2ccccc2c1	?	18µM*	-7	-3%	-113*	3%
COC(=O)c1ccccc1NC(=O)CNc1cc(OC)c(OC)cc1C	18µM*	?	-4	?	22	3%
CSc1ncnc2c1ncn2CCCN1CCN(c2ccccn2)CC1	16µM*	?	.	.	30	.
Cc1c(C(=O)N2CCN(c3ccc(C(F)(F)F)cn3)CC2)oc2ccccc12	18µM*	23µM*	10	-14%	26	-2%
COc1ccc(N(CC(=O)N2CCN(Cc3ccccc3)CC2)S(C)(=O)=O)cc1Cl	?	?	-6	?	?	.
O=c1[nH]c(Nc2ccc3c(c2)OCCO3)nnc1Cc1ccccc1	?	-30%	-8	-5%	35	1%
COc1cccc(-c2nc3cc(SC)ccc3cc2CN(C(=O)c2csc(C)n2)C2CC2)c1	?	-15%[9.04 µM]	.	.	.	.
COCC(=O)Nc1cc(C(=O)N2CCCCC2c2nccn2C)cc2nc(-c3ccccc3)n(C)c12 (centres undefined)	-8%	-9%[9.04 µM]	.	.	.	.
CCCCCn1c(=O)[nH]c2cc(C(=O)Nc3ccc(F)c(F)c3)ccc2c1=O	?	-25%	.	.	.	12%
Cc1cccc(N(C(=O)c2snc(C(N)=O)c2N)C(C(=O)NCC2CCCO2)c2ccc(N(C)C)cc2)c1 (centres undefined)	?	29µM*	-6	-17%	-16	7%
CC(C)NC(=O)C1CCC(Cn2c(=O)c3sccc3n(CC(=O)Nc3ccccc3)c2=O)CC1 (centres undefined)	?	?	.	.	.	3%
O=C1CCCC/C=C\C[C@H](CC(=O)N(CCO)Cc2ccccc2)C(=O)NC[C@H](c2ccccc2)O1	?	?	3	1%	-7	0%
CCCCc1c(-c2ccccc2OC)ncn1CCc1ccccc1OC	8.2µM*	12µM*	.	.	-100*	.
Cc1oc2ncn(CC(C)C)c(=O)c2c1C(=O)Nc1ccc(Cl)cn1	?	?	.	.	.	-1%
Cc1ccn2c(Cc3ccccc3)c(-c3ccc(Br)cc3)nc2c1	?	21µM*	.	.	46	.
SMILES	TDP1 cell noCPT	TDP1 cell CPT	Giardia kill	ELG1 repair inh	IL-1B inflam inh	TDP1 inh
O=C1NC(Cc2ccccc2)c2nc3ccc(Cl)cc3c(=O)n2-c2ccc(Cl)cc21 (centres undefined)	.	.	.	8%	.	0%
O=C1C=C(c2ccc3[nH]ccc3c2)C[C@@H](c2ccc(F)cc2)C1	?	12µM*	-11	?	-6	1%
COc1ccc(C2=NOC(Cn3nc(C(=O)NCc4cccs4)cc3-c3ccccc3)C2)cc1 (centres undefined)	?	?	-2	?	-15	2%
Cc1cccnc1NC(=O)c1ccc([N+](=O)[O-])o1	?	?	?	9%	?	3%
Cc1cc(C)n2nc(SCC(=O)NC(=O)c3ccc(OC(F)F)cc3)nc2n1	-6%	-5%	16	?	6	1%
COc1cc(NC(=O)c2c(F)cccc2F)c(Cl)cc1Cl	-5%	24%	9	-4%	-14	-1%
CCOCCOC(=O)c1[nH]c2c(c1C)C(=O)CC(c1ccccc1)C2 (centres undefined)	0.92µM*	1.5µM*	-6	-3%	65	.
CC1=NN(C(=O)c2ccco2)C(O)(c2ccccc2)C1 (centres undefined)	0.92µM*	1µM*	-14	-2%	5	5%
CC(=O)Nc1ccc(N=Cc2c(O)c3ccccc3oc2=O)cc1	-11%	21µM*	-9	0%	-5	.
O=c1c(O)c(-c2cccc(O)c2)oc2ccccc12	?	?	.	.	.	-5%[56.1 µM]
O=C(Nc1ccc(S(=O)(=O)NC2=NCCCCC2)cc1)c1ccccc1Cl	12%	-24%	-10	-2%	14	.

Screening data from PubChem.
